Structures are written as SMILES. A number with no mark means an inactive call.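 How the source made its calls: active means viability at 10 µM of 29.74% or lower, 3 SD below the compound median; inactive means the rest.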

The assay in a line: viability of HCT116 lacking mutant beta-catenin – cell-based, DP diverse set, validation, pilot screen (AID 1004). The conditions noted are these: HCT116 (mutant beta-catenin deleted) viability, CellTiter-Glo, 60 h; at 10 µM; active compounds read low. In general terms: ATP-based viability assays read luminescence as a measure of living cells.
As for `COC(=O)C(O)C(O)(CCC(C)C)C(=O)OC1C(OC)=CC23CCCN2CCc2cc4c(cc2C13)OCO4` (centres undefined), the viability was 30%. `CSC(=S)NCc1c[nH]c2ccccc12`: the viability was 95%.

As to `C=C(C)[C@H]1CN[C@H](C(=O)O)[C@H]1CC(=O)O`, the viability was 94.1%.

Take `Nc1ccncc1`: the viability is 103%. In the case of `COC[C@H]1OC(=O)c2coc3c2[C@@]1(C)C1=C(C3=O)C2CCC(=O)[C@@]2(C)C[C@H]1OC(C)=O` (some centres undefined), the viability was 78.1%. As to `CN(C)[C@@H]1C(=O)C(C(N)=O)=C(O)[C@@]2(O)C(=O)C3=C(O)c4c(O)cccc4[C@@](C)(O)C3CC12` (some centres undefined), the viability was 98.3%.

Regarding `COC1=C[C@@H]2[C@@H]3Cc4ccc(OC)c(O)c4[C@]2(CCN3C)CC1=O`, the viability is 96.9%. `N#CC(C#N)=Cc1ccc([N+](=O)[O-])c(O)c1`: the viability is 97.9%. The result for `O=C1C=CC(=O)C(Cl)=C1` reads 101%. With `C=CCN1CC[C@]23c4c5ccc(O)c4O[C@H]2C(=O)CC[C@@]3(O)[C@H]1C5`, the viability is 96.6%. Consider `O=C1C=C2C=C[C@@H]3C[C@@]2(O1)[C@H]1CCCCN31`, for which the viability is 86%. For the molecule `CC1=C2[C@H]3OC(=O)[C@@H](C)[C@@H]3CC[C@@]2(C)C=CC1=O`, the viability was 98%. Consider `C[C@H]1CCC/C=C/C2C[C@H](O)C[C@H]2[C@H](O)/C=C/C(=O)O1` (some centres undefined), for which the viability was 40.4%. With `O=C1CCC[C@H]2[C@@H]3CCCN4CCC[C@H](CN12)[C@H]34`, the viability is 104%. On to `C[C@]12CC[C@@H](O)C[C@@H]1CC[C@@H]1[C@@H]2CC[C@]2(C)C(=O)CC[C@@H]12`, for which the viability is 98.5%. Take `CC(C)(C)[C@]1(O)C[C@@H]2OC(=O)CC23C(=O)O[C@@H]2OC(=O)[C@H](O)C231` (some centres undefined): the viability was 93.5%. Consider `CCCCCCCCCCCCCC(=O)O[C@@H]1[C@@H](C)[C@@]2(O)[C@@H](C=C(CO)C[C@]3(O)C(=O)C(C)=C[C@@H]23)[C@@H]2C(C)(C)[C@]12OC(C)=O`, for which the viability is 82.7%.

In the case of `CC(=O)O[C@H]1[C@H]2[C@@H](OC(=O)Cc3ccccc3)[C@@H](C)C[C@]2(OC(C)=O)C(=O)/C(C)=C/[C@@H]2[C@H](CC[C@@]13CO3)C2(C)C`, the viability was 89.4%. As for `CCN1C[C@@]2(COC)C3[C@@H](OC)[C@H]4C1[C@@]3(C1C[C@]3(O)C(OC)[C@H](O)[C@@]4(OC(C)=O)C1[C@H]3OC(=O)c1ccccc1)[C@H](OC)C[C@H]2O` (some centres undefined), the viability is 99.8%.

As a reminder, the viability is a read-out of living cells in per cent, often relative to untreated cells.
